From PubChem BioAssay
EWS-Fli block – EWS/Fli-driven NR0B1 reporter inhibitors, primary screen, A673 cells, NR0B1 luciferase, luminescence, MLPCN library; viability-normalised; inhibition, % at 12.6 µM; 0.67% of 350,000 active; AID 651661, 2012;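 active means mean inhibition of at least 50% after viability correction, with every replicate also passing that limit; inconclusive means mean reaches 50% but only one of two replicates passes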;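 further: firefly luciferase signal divided by Alamar Blue viability fluorescence both relative to DMSO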
HIF-2a block – HIF-2a reporter inhibitors, primary screen, luminescence, 786-0 RCC cells; 786-0 RCC cells HIF-2a reporter, luciferase luminescence, overnight; inhibition, % at 18.8 µM; 0.72% of 360,000 active; AID 624352, 2012;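 active means inhibition of the luminescence signal of 40% or more relative to plate controls, in a single-dose primary screen at 18.75 µM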
CF NFkB block – inhibitors of PAF-induced NF-kB signaling, primary screen, cell-based, GFP fluorescence, uHTS; 0.86% of 360,000 active; AID 588850, 2011; inhibition, % at 5 µM; KKLEB NF-kB-GFP reporter, GFP fluorescence overnight;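 active means at least 50% inhibition at 5 µM, scaled per plate between neutral and stimulator controls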;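 further: PAF is a Pseudomonas aeruginosa culture filtrate used as stimulus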
PAX8 reporter – inhibitors of PAX8-driven TPO luciferase reporter, primary screen, RMG-I cells, single concentration; inhibition, % at 12.6 µM; 1.2% of 360,000 active; AID 652154, 2013; SteadyGlo, 24 h;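 active means mean replicate inhibition at least 60% with every replicate also reaching 60%; inconclusive means only one of the two criteria is met; inactive means mean below 60% and not all replicates reaching 60%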;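 further: luciferase light reporting Pax8 driven TPO promoter activity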
KKLEB cytotox – cytotoxicity in KKLEB CF airway cells, primary screen, cytotoxicity control for CF NF-kB inhibitor project, cell-based, uHTS, fluorescence assay plates | activity change (cytotoxicity), % at 5 µM | KKLEB CF airway cells viability, ATPlite luminescence, overnight; hits give low values; cells stimulated with P. aeruginosa culture filtrate | AID 602141, 2011 | 0.36% of 360,000 active;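 active means corrected activity change at or below -50% at 5 µM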
Mdm2-MdmX confirm – retested Mdm2-MdmX interaction blockers, confirmation, cell-based, luminescence, single concentration, set 2 | shares compounds with HIF-2a block | SaOS-2 split-luciferase Mdm2/MdmX complementation | inhibition, % at 8 µM | 99% of 740 active;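 active means mean inhibition of the luminescence signal across two replicates at or above 26 percent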
Target sequence (O15151 whole entry, looked up): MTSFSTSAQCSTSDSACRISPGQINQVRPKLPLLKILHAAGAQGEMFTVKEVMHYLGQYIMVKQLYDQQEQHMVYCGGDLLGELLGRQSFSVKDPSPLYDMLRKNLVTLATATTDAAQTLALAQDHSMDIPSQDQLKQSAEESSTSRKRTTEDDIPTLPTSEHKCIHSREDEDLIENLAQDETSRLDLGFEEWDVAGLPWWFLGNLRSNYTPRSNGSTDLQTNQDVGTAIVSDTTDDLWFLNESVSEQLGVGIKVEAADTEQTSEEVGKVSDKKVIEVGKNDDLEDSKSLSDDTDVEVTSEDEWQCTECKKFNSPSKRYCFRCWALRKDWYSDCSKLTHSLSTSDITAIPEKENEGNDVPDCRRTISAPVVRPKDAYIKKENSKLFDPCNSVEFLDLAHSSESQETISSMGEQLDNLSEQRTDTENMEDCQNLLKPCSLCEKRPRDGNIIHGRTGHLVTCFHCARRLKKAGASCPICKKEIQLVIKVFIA
Target sequence (Q00987 whole entry, looked up): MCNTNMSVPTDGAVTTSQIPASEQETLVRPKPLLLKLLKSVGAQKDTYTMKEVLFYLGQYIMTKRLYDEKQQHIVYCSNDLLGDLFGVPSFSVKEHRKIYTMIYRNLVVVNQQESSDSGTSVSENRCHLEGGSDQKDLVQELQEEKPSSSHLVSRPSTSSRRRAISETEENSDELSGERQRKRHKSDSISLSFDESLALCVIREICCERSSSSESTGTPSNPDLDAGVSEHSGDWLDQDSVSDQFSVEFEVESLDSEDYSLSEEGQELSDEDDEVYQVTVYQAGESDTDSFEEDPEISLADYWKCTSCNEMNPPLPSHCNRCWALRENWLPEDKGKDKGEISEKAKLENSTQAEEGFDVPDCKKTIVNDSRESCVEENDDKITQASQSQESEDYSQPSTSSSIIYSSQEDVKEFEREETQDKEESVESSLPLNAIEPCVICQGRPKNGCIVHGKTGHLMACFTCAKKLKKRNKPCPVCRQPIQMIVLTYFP
HIF-2a inh conf – HIF-2a reporter inhibitor retest, confirmation, luminescence, 786-0 RCC cells; shares compounds with HIF-2a block; HIF-2a luciferase reporter luminescence, overnight; inhibition, % at 18.8 µM; 56% of 1,800 active; AID 651580, 2012;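 active means mean inhibition across four replicates of at least 40 percent at the single tested concentration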
HIF-1a counter – HIF-1a luciferase reporter signal reduction – MiaPaCa-2 cells, single concentration, counter-screen for HIF-2a inhibitor project, confirmation. shares compounds with HIF-2a block. MiaPaCa-2 HIF-1a luciferase reporter, desferoxamine, overnight. inhibition, % at 18.8 µM. 72% of 1,800 active. AID 651589, 2012;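 active means mean inhibition of the reporter signal across four replicates at the single tested dose of 50% or more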
Numbers stand for hits; - = inactive; ? = inconclusive; . = no result shown. Hits are enriched below; roughly 2.1% of the tested compounds scored in any of these assays.

SMILES	EWS-Fli block	HIF-2a block	CF NFkB block	PAX8 reporter	KKLEB cytotox	HIF-2a inh conf	HIF-1a counter	others
COc1ccc(NC(=O)Nc2ccc3c(c2)CC(=O)N([C@@H](C)CO)C[C@H](C)[C@@H](CN(C)Cc2ccc(Oc4ccccc4)cc2)O3)cc1	-	.	.	-	.	.	.
Cc1ccc(-c2cc(C(=O)N/N=C/c3ccccc3O)n[nH]2)o1	.	-	-	-	-	.	.
COc1cccc(C(=O)C(CCC#N)c2ccccc2)c1 (stereo not given)	-	-	-	-	-	.	.
COc1cccc(C(=O)C(C#N)=C(SC)SC)c1	-	80	66	-	-58	91	-
Cc1cc(C(=O)COC(=O)c2ccccc2Br)c(C)n1CC1CCCO1 (stereo not given)	-	55	-	-	-	68	90
Cc1noc(C)c1S(=O)(=O)Nc1ccc2c(c1)C(=O)N([C@@H](C)CO)C[C@H](C)[C@H](CN(C)Cc1ccc(Cl)c(Cl)c1)OCCCC[C@@H](C)O2	-	.	.	-	.	.	.
Cc1cccc(Nc2nc3c(s2)CCCC3)c1	.	-	-	-	-	.	.
Cc1ccc(CS(=O)(=O)c2ncc(Cl)c(C(=O)Nc3nnc(C(C)C)s3)n2)cc1	70	76	85	-	-86	88	106
CCN(CC)CCn1c2ccccc2c2nc3ccc([N+](=O)[O-])cc3cc21	-	-	-	-	-	.	.	Mdm2-MdmX confirm=83
O=C1CCCC/C1=C/Nc1cccc(C(F)(F)F)c1	-	-	-	-	-	.	.
O=C(Nc1ccccn1)c1sc2cccc(F)c2c1Cl	-	-	-	-	-	.	.
COc1ccc(C#Cc2ccc([C@@H]3[C@H]4CN(C(=O)Nc5cccc(F)c5)CCCCN4[C@H]3CO)cc2)cc1	-	.	.	-	.	.	.
CC(=O)c1c(C)oc2ccc(N(C(C)=O)S(=O)(=O)c3ccc(Cl)c([N+](=O)[O-])c3)cc12	.	69	-	.	-	-	107
C[C@H](CO)N1C[C@H](C)[C@@H](CN(C)Cc2ccc3c(c2)OCO3)OCCCC[C@H](C)Oc2ccc(NC(=O)Nc3ccc(F)cc3)cc2C1=O	-	.	.	-	.	.	.
O=C(O)c1ccc(Nc2nc3c(s2)CCCC3)cc1	67	46	-	67	-	64	52
Cc1cccc(CS(=O)(=O)c2ncc(Cl)c(C(=O)Nc3nnc(C(C)C)s3)n2)c1	.	82	92	.	-87	.	.	Mdm2-MdmX confirm=103
CCC1CCC2(CC1)NNC(=S)NN2	.	55	-	.	-	69	87
C[C@@H]1CCCCO[C@H](CN(C)S(=O)(=O)c2ccc(Cl)cc2)[C@H](C)CN([C@@H](C)CO)C(=O)c2cc(NC(=O)C3CCCCC3)ccc2O1	-	.	.	-	.	.	.
Cc1ccc(C(=O)n2c(N)nc3ccccc32)cc1	75	42	-	65	-	69	87
Cc1noc(-c2ccc(Cl)cc2)c1C(=O)O/N=C(\N)c1ccc(C(C)(C)C)cc1	-	-	-	-	-	.	.	Mdm2-MdmX confirm=103
CN(C)c1ccc(Nc2nc(N)c3ccccc3n2)cc1	77	47	-	78	-62	79	-
CCCOc1ccc(C(=O)C(CN2CCCC2)c2ccccc2)cc1 (stereo not given)	61	86	-	-	-61	-	104
O=C1c2ccccc2-c2onc3ccc(Oc4ccccc4)c1c23	.	-	85	.	-83	.	.	Mdm2-MdmX confirm=103
C[C@@H]1CCCCO[C@H](CN(C)Cc2ccc(C(F)(F)F)cc2)[C@H](C)CN([C@@H](C)CO)C(=O)c2cc(NS(=O)(=O)c3ccccc3)ccc2O1	-	.	.	-	.	.	.
COc1ccc(CN2C(=O)CSCC2=O)cc1OC	-	-	-	-	-	.	.
SMILES	EWS-Fli block	HIF-2a block	CF NFkB block	PAX8 reporter	KKLEB cytotox	HIF-2a inh conf	HIF-1a counter	others
O=C(C[C@H]1CC[C@H]2[C@@H](COC[C@@H](O)CN2CC2CCCCC2)O1)NCc1ccc(Cl)cc1	-	.	.	-	.	.	.
CN(C)C(=O)/C(C#N)=C\c1cc(Br)c(Sc2ccc(Cl)cc2)o1	.	57	-	.	-	-	103
COc1ccccc1-c1ccc([C@H]2[C@@H](CO)N3CCCCN(Cc4ccncc4)C[C@H]23)cc1	-	.	.	-	.	.	.
C=C(CN(C)C)C(=O)c1ccc(C)cc1C	73	90	-	85	-	96	74
C/C=C/c1ccc([C@H]2[C@H](CO)N(C(C)=O)C23CN(C(=O)c2ccncc2)C3)cc1	-	.	.	-	.	.	.
O=C(c1ccccn1)N1CC[C@@H]2[C@@H](CO)Nc3ccc(-c4cccc(F)c4)cc3[C@@H]21	-	.	.	-	.	.	.
C[C@H](CO)N1C[C@H](C)[C@@H](CN(C)C(=O)c2ccccc2)OCCCC[C@H](C)Oc2ccc(NC(=O)CCCN(C)C)cc2C1=O	-	.	.	-	.	.	.
O=C(C[C@@H]1CC[C@H]2[C@@H](COC[C@H](O)CN2S(=O)(=O)c2ccccc2)O1)NCC1CCCCC1	-	.	.	-	.	.	.
CO[C@H]1CN(C)C(=O)c2cc(NC(=O)c3cnccn3)ccc2OC[C@@H](C)N(CCc2ccccc2)C[C@@H]1C	-	.	.	-	.	.	.
Cc1cc(Cl)n2c(nc3cc(F)c(F)cc32)c1C#N	58	95	89	74	-69	58	100
CN(C)CCCN(C(=O)c1cc2cc([N+](=O)[O-])ccc2s1)c1nc2cc3c(cc2s1)OCCO3	52	76	80	.	-94	-	104
Cc1ccc(Nc2nc3nonc3[nH]c2=O)cc1C	.	-	-	.	-	.	.
CNC(=O)C[C@@H]1CC[C@H]2[C@@H](COc3ccc(NC(=O)c4cc(F)cc(F)c4)cc3C(=O)N2C)O1	-	.	.	-	.	.	.
C[C@H](CO)N1C[C@H](C)[C@@H](CN(C)C)Oc2ccc(NS(=O)(=O)c3ccc(Cl)cc3)cc2C1=O	-	.	.	-	.	.	.
COc1ccc(NC(=O)c2cc([N+](=O)[O-])ccc2O)cc1	73	71	-	100	-	86	102
CN1[C@@H]2Cn3c(ccc(/C=C/c4ccccc4)c3=O)[C@H]1[C@@H](C(=O)NC1CCCC1)[C@@H]2CO	-	.	.	-	.	.	.
O=C(C#Cc1ccccc1)c1ccc([N+](=O)[O-])cc1	.	40	-	-	-	-	89	Mdm2-MdmX confirm=103
COc1ccc(C(=O)O/N=C(\N)Cc2ccc(Cl)c(Cl)c2)cc1OC	-	88	-	-	-	-	-
Cc1ccc(C(=O)CC(=O)c2ccccc2C)c(O)c1	-	-	-	-	-	.	.
CCCNC(=O)C[C@@H]1CC[C@H]2[C@@H](COC[C@@H](O)CN2C(=O)Nc2c(C)noc2C)O1	-	.	.	-	.	.	.
COc1ccc(-c2cc(-c3ccccc3)c(C#N)c(S(C)=O)n2)cc1 (stereo not given)	.	76	-	76	-	-	98
